Several values for one entry are separate records, joined by “and”; a condition that tells them apart may be missing. Identical values can stand only once. Activity calls are given as the source filed them.

Assay [1] can be described thus: optical density shifts of acrAB sulA E. coli – strain DRC41, OD650, 48 h, E. coli filamentation inducer project, primary screen (AID 1152).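 Also: E. coli MC1000 strain DRC41 lacking acrAB efflux pump and sulA.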 The following applies: higher = more signal, called active from +8 up or from −8 down.
A short description of assay [2]: probe aLefty1 binding on compound microarray – biochemical, small-molecule microarray, 635/667 nm fluorescence, primary screen (AID 1153).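 Also: score merges spot fluorescence with signal-to-noise ratio from the scanned slide images.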 The following applies: higher = more signal.
Assay [3] in a line: plasmodial surface anion channel blockers, osmotic lysis – cell-based, P. falciparum Indochina, OD700, 1 h, primary screen (AID 1154). The following applies: P. falciparum Indochina infected RBC osmotic lysis, higher = more signal, called active from +8 up or from −8 down.
A short description of assay [4]: plasmodial surface anion channel blockers, osmotic lysis – cell-based, P. falciparum Indochina, OD700, 2 h, primary screen (AID 1155).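 Also: lysis reports solute entry through the parasite surface anion channel PSAC.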 As to conditions: P. falciparum Indochina infected erythrocytes, higher = more signal, called active from +8 up or from −8 down.
A short description of assay [5]: changes in parasitized red cell lysis, either direction – P. falciparum Indochina, OD700, 3 h, PSAC antagonist project, primary screen (AID 1156). The following applies: P. falciparum-infected erythrocytes, osmotic lysis, higher = more signal, called active from +8 up or from −8 down.
The nature of assay [6]: plasmodial surface anion channel blockers, osmotic lysis – cell-based, P. falciparum Indochina, OD700, 18 h, primary screen (AID 1157). The following applies: P. falciparum Indochina infected erythrocytes, osmotic lysis OD700, 18 h; higher = more signal, called active from +8 up or from −8 down.
Assay [7] is described as follows: S6 kinase pathway phospho-S6 level changes – cell-based, A549, cytoblot, luminescence, serum-stimulated, primary screen (AID 1158).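 Also: serum-stimulated A549 lung adenocarcinoma cells; signal is phosphorylated S6 detected by cytoblot immunostaining with HRP secondary.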 The following applies: 5 h, higher = more signal.
For assay [8], the target named is NADPH oxidase 2 (Homo sapiens) (UniProt P04839). The assay is described as follows: compounds shifting NOX2 Amplex Red fluorescence – cell-based, HEK293-NOX2, PMA-stimulated, NOX inhibitor project, primary screen (AID 1159). Also: test concentration not given here. The following applies: 45 min, higher = more signal, called active from +8 up or from −8 down.
Assay [9] addresses NADPH oxidase 4 (Homo sapiens) (UniProt Q9NPH5). Nature of the assay: compounds shifting NOX4 Amplex Red fluorescence – cell-based, HEK293-NOX4, tetracycline-induced, NOX inhibitor project, primary screen (AID 1160). As to conditions: HEK293-NOX4, Amplex Red H2O2 fluorescence, 45 min; higher = more signal, called active from +8 up or from −8 down.
Assay [10] concerns the target NADPH oxidase 5 (Homo sapiens) (UniProt Q96PH1). The assay is described as follows: compounds shifting NOX5 Amplex Red fluorescence – cell-based, HEK293-NOX5, NOX inhibitor project, primary screen (AID 1161). The following applies: HEK293-NOX5, ionomycin, 45 min, higher = more signal.

Chain of NADPH oxidase 2 (Homo sapiens) (P04839 whole entry, looked up): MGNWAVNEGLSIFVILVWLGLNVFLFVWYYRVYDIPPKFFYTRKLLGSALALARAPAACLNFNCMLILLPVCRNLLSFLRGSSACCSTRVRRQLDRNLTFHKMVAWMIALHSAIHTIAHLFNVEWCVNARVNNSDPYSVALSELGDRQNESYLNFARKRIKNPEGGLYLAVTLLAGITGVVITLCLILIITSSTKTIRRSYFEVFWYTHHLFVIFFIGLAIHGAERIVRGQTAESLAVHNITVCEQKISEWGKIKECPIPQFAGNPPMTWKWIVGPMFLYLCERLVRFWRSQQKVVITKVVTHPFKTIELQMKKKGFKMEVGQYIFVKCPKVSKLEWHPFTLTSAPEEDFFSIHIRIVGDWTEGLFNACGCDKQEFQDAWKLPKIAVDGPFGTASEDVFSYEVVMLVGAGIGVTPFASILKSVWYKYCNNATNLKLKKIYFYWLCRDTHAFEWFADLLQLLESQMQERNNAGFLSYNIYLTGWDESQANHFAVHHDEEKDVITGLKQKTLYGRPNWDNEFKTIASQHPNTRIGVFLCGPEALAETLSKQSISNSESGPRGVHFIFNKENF
Chain of NADPH oxidase 5 (Homo sapiens) (Q96PH1 whole entry, looked up): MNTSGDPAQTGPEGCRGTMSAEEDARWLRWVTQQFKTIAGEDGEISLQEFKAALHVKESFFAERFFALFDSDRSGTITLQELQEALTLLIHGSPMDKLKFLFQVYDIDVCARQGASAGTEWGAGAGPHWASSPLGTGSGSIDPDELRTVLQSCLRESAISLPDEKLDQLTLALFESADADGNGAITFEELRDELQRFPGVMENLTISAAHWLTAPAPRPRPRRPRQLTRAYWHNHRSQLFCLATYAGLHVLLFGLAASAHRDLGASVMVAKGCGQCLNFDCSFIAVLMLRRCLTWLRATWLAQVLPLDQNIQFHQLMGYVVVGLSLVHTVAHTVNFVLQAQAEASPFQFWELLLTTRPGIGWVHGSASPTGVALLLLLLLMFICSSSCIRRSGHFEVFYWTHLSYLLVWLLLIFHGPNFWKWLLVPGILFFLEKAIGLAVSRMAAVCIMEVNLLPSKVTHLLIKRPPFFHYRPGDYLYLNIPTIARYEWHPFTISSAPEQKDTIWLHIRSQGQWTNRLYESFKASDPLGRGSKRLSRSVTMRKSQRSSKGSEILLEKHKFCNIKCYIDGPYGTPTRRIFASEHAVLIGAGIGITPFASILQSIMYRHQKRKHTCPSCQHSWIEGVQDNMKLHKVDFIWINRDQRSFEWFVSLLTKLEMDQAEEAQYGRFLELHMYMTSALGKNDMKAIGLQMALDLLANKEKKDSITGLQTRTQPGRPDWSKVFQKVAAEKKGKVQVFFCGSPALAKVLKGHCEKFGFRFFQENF
Chain of NADPH oxidase 4 (Homo sapiens) (Q9NPH5 whole entry, looked up): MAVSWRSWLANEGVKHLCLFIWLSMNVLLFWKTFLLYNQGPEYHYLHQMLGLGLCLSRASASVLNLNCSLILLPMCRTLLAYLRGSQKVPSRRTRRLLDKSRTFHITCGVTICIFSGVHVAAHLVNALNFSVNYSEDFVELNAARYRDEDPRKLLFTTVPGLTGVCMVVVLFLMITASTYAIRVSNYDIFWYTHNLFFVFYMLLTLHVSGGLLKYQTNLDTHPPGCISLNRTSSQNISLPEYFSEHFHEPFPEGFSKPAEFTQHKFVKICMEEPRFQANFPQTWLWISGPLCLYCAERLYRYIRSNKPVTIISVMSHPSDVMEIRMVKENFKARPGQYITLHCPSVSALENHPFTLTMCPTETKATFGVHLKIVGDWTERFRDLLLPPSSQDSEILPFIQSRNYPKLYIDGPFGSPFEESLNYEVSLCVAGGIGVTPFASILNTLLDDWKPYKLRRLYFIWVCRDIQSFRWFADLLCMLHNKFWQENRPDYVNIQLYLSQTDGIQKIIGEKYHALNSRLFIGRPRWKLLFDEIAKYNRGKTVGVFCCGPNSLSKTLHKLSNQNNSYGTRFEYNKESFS

On to `CO[C@@H]1C=CCC(=O)N2CCC[C@H]2C(=O)OC[C@H](C)C(=O)OC[C@H]1C`, for which the z-score is 0.813 (inactive) in assay [1]; -0.393 (inactive) in [3]; -0.25 (inactive) in assay [4]; -0.355 (inactive) in assay [5]; 0.0084 (inactive) in assay [6]; 0.0533 in assay [7]. In addition, the figures for the z-score in assay [8], in assay [9] and in assay [10] were -0.773 (inactive), 0.208 (inactive) and 0.221, respectively. This compound also returned a composite z-score in assay [2] of -0.0536.
Turning to `COC(=O)C1=C(C)N(Cc2ccccc2)[C@]23O[C@](C(=O)OC)(C(=O)N2[C@@H]1c1ccccc1)[C@@H](C(=O)OC)[C@H]3C(=O)OC`, the z-score in assay [1] is 0.514 (inactive) and 0.184 (inactive); in assay [3], 0.295 (inactive) and 0.114 (inactive); in assay [4] it was 0.185 (inactive) and 0.319 (inactive); in assay [5], 0.285 (inactive) and -0.414 (inactive); in assay [6], -0.022 (inactive) and 0.17 (inactive); in assay [7], -0.046 and 0.635. Besides, the z-score in assay [8] was 1.8 (inactive) and -0.506 (inactive); in assay [9], -1.42 (inactive) and -0.0445 (inactive); in [10], 0.371 and 0.422. Moreover, in [2], the composite z-score is -0.282 and -0.0011.
With `CCN1C(=O)[C@H]2[C@H]3[C@H](O)[C@H](O)CC(=NNC(=O)OCc4ccc(OC)cc4)[C@H]3CC[C@H]2C1=O`, the z-score in assay [1] is 0.386 (inactive); in assay [3], 3.18 (inactive); in [4] it was -0.464 (inactive); in assay [5] it was 0.175 (inactive); in assay [6] it was 0.232 (inactive); in assay [7], 0.479. The z-score in assay [8] was -0.447 (inactive); in [9], 0.0987 (inactive); in [10], 0.0869. In assay [2], this compound gave a composite z-score of 0.792.
As to `C=C[C@@H](OC)[C@H](O)c1ccc(OCCO)cc1`, the z-score is -0.368 (inactive) and 2.73 (inactive) in [1]; -0.167 (inactive) and 1.57 (inactive) in assay [3]; 0.139 (inactive) and -0.317 (inactive) in assay [4]; -0.123 (inactive) and -0.29 (inactive) in assay [5]; 0.278 (inactive) and -0.993 (inactive) in assay [6]; -0.424 and 2.8 in assay [7]. Also, the z-score in assay [8] was -0.394 (inactive) and -0.426 (inactive); in assay [9] it was -0.164 (inactive) and -0.249 (inactive); in assay [10], -0.743 and -1.57. In addition, the composite z-score in [2] was -0.0984 and -0.53.
Turning to `C=CCN(CCCCC)C(=O)C1N(c2ccc(CCO)cc2)C(=O)C2C(C(=O)O)C3C=CC21O3` (stereo not given), the z-score in [1] is -0.202 (inactive) and 0.216 (inactive); in assay [3], 1.47 (inactive) and 1.68 (inactive); in assay [4], 0.351 (inactive) and 0.438 (inactive); in assay [5], -0.148 (inactive) and -0.54 (inactive); in [6], 0.0385 (inactive) and 0.356 (inactive); in [7], 1.15 and 0.435. The z-score was 1.21 (inactive) and 0.745 (inactive) in assay [8]; 0.564 (inactive) and 0.124 (inactive) in assay [9]; 0.698 and 0.836 in assay [10]. Besides, the composite z-score in [2] was -0.0099 and 0.0736.
Consider `COC(=O)C1=C(C)N(Cc2ccccc2)C2=C3C(=O)N(C)C(=O)[C@@H]3[C@@](O)(C(=O)OC)C(=O)N2[C@@H]1c1ccccc1`, for which the z-score is 0.71 (inactive) and -0.313 (inactive) in [1]; -0.188 (inactive) and -1.06 (inactive) in [3]; -0.215 (inactive) and -1.49 (inactive) in assay [4]; -0.745 (inactive) and -0.379 (inactive) in assay [5]; -0.339 (inactive) and -1.77 (inactive) in assay [6]; -0.137 and 1.48 in assay [7]. Moreover, the z-score in [8] was 1.13 (inactive) and -0.926 (inactive); in assay [9] it was 0.507 (inactive) and 0.254 (inactive); in assay [10] it was -0.0308 and 0.418. For the same compound, the composite z-score in assay [2] was 0.0341 and 0.0278.
`C=CCN(Cc1ccccc1)C(=O)C1N(CCCCCCO)C(=O)C2C(C(=O)O)C3C=CC21O3` (stereo not given): the z-score in [1] was -0.107 (inactive) and 0.999 (inactive); in [3], 0.506 (inactive) and 0.459 (inactive); in assay [4], -0.232 (inactive) and -0.314 (inactive); in assay [5] it was -0.911 (inactive) and -0.362 (inactive); in assay [6], 0.135 (inactive) and 0.161 (inactive); in [7], -0.276 and 0.27. Moreover, the z-score in assay [8] was 0.498 (inactive) and 0.0836 (inactive); in assay [9], -0.308 (inactive) and -0.348 (inactive); in assay [10], 0.751 and 0.232. Besides, in [2], the composite z-score is -0.0508 and -0.101.
As to `CCOC(=O)CCN1C(=O)[C@H]2[C@H]3[C@H](O)[C@H](O)CC(=NNC(=O)OCC)[C@@H]3CC[C@H]2C1=O`, the z-score in assay [1] was 0.542 (inactive); in assay [3], -0.48 (inactive); in assay [4], 0.189 (inactive); in [5], -0.602 (inactive); in assay [6], -0.0634 (inactive); in assay [7], -0.494. The z-score in [8] was -0.489 (inactive); in [9], 0.916 (inactive); in assay [10], 0.754. Also, the composite z-score in [2] is -0.193.
On to `COc1ccc(COC(=O)NN=C2C[C@@H](O)[C@@H](O)[C@@H]3[C@@H]4C(=O)N(C(C)(C)C)C(=O)[C@@H]4CC[C@H]23)cc1`, for which the z-score in [1] was 0.91 (inactive); in assay [3], 1.91 (inactive); in assay [4], -1.4 (inactive); in assay [5], 0.708 (inactive); in assay [6], -1.93 (inactive); in assay [7], 1.25. Also, the z-score in assay [8] was -0.818 (inactive); in assay [9], 0.00608 (inactive); in assay [10] it was -1.43. The compound further yielded a composite z-score in assay [2] of 0.0169.
